High-throughput results (PubChem BioAssay)
A selection: hits, their analogues and other compounds. The true share with any hit is near 2.5%.
MEKK2 WT-MEK5: raises or lowers MEK5 binding to wildtype human MEKK2 PB1 domain | Q9Y2U5 | bead flow cytometry, Alexa488-MEK5 binding to MEKK2 WT; actives lie on both sides | binding response (% of control), % at 10 µM | 290,000 tested, 1.1% active | AID 1531; in the data active means binding response below about 67% or above about 130%
MEKK3 PB1 HTS: modulators (inhibitors or enhancers) of MEK5 binding to human MEKK3 PB1 domain. Q99759. bead-based flow cytometry, Alexa488-MEK5 binding to MEKK3; actives lie on both sides; 0 = blocked by unlabeled MEK5, 100 = vehicle. 290,000 tested, 1.4% active. binding response (% of control), % at 10 µM;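 active means binding response more than 3 SD above or below the average of its plate-row segment, actives on both sides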;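 further: Alexa488 bead fluorescence after subtracting the streptavidin-only scavenger bead signal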
Target sequence (Q99759 whole entry, looked up, the tested form may be a part): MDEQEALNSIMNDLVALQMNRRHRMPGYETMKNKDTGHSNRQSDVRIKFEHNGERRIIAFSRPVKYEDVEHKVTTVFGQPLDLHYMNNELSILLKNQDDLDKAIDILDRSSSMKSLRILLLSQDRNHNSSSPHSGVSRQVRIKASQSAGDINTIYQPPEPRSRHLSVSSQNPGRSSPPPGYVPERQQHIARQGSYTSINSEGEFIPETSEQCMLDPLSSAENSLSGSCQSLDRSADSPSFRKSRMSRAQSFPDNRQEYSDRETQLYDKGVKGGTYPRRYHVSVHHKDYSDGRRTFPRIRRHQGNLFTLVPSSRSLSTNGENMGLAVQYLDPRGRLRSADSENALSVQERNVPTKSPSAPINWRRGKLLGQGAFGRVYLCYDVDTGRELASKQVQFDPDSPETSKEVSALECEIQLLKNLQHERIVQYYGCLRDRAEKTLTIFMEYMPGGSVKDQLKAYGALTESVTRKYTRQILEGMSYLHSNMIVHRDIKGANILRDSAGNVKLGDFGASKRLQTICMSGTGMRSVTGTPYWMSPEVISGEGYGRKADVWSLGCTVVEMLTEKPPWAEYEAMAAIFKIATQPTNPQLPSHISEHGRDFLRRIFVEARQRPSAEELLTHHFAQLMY
GRK2 aptamer HTS: human GRK2 inhibition via aptamer displacement. bead flow cytometry, FAM-aptamer displacement from GRK2. inhibition of aptamer binding, % at 10 µM. AID 488847. 330,000 tested, 0.59% active;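 active means inhibition of aptamer binding above 40%, roughly 3 SD of noise, on plates passing a quality check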;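 further: median bead fluorescence of bound FAM aptamer so fluorescent compounds give negative values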
MEKK2 mut-MEK5: signal of MEK5 binding to mutant human MEKK2 PB1 domain | 290,000 tested, 0.35% active | percent response, % at 10 µM | bead flow cytometry, Alexa488-MEK5 binding to MEKK2 mutant; in the data active means percent response above about 24%, passing the limit was not always enough
GRK2 inh confirm: human GRK2 inhibition confirmation, cherry pick 1 | AID 504451 | shares compounds with GRK2 aptamer HTS | aptamer displacement, % at 10 µM | 2,000 tested, 4% active | bead-bound GRK2, FAM-aptamer displacement, flow cytometry;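 active means aptamer displacement above 40%, near three times the noise of non-fluorescent compounds, on plates passing quality checks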;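 further: negative values mostly reflect intrinsic compound fluorescence rather than true enhancement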
Aptamer quench 1: quenches fluorescent RNA aptamer, GRK2 hit artifact. Fluorescent RNA aptamer beads, quenching, flow cytometry; active compounds read high. 110 tested, under 10 active. shares compounds with GRK2 aptamer HTS. fluorescence change (kMESF span), kMESF (concentration not given with the values);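 active means compounds whose bead fluorescence drops by more than 37 kMESF across the dose range, marking them as dye quenchers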
FAM quench CP1: counter-screen for GRK2 aptamer inhibitors: fluorescent aptamer quenchers; shares compounds with GRK2 aptamer HTS; Carboxyfluorescein RNA aptamer on beads, flow cytometry quenching; active compounds read low; fluorescence response (% of DMSO), % at 10 µM; 2,000 tested, under 10 active;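 active means compounds that quench the bead-bound fluorescent RNA probe, cutting fluorescence to under half of the solvent control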;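 further: counterscreen run without GRK2 so only probe quenching by compound is measured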
GRK2 CP2: human GRK2 inhibition confirmation, cherry pick 2; shares compounds with GRK2 aptamer HTS; bead-bound GRK2, FAM-aptamer displacement, flow cytometry; 360 tested, under 10 active; inhibition of aptamer binding, % at 10 µM; AID 504782;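 active means inhibition of aptamer binding above 40%, about triple the noise seen with nonglowing compounds, on plates passing quality control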;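 further: negative values mostly come from compounds that fluoresce themselves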
FAM quench CP2: aptamer fluorescence quenching in GRK2 counter-screen; fluorescence response vs DMSO, % at 10 µM; shares compounds with GRK2 aptamer HTS; carboxyfluorescein RNA aptamer beads, flow cytometry quenching; active compounds read low; 360 tested, under 10 active; AID 588494;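 active means response vs DMSO under 50%, meaning signal dropped by over half, treated as fluorescence quencher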;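 further: labelled aptamer on streptavidin beads without GRK2 as a quench counter-screen; 100% = bead fluorescence of DMSO wells and lower means quenching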
Starred values were filed as active, the others as inactive; x = no result shown.

SMILES	MEKK2 WT-MEK5	MEKK3 PB1 HTS	GRK2 aptamer HTS	MEKK2 mut-MEK5	GRK2 inh confirm	FAM quench CP1	others
Cc1cccc2c1cnn2C(=O)CCC(=O)N1CCC(C)CC1	98	97	70*	0	-2	95
Cc1nn(CC(=O)c2ccc3c(c2)OCCO3)c(=O)c(C#N)c1C	x	x	5	x	x	x
CC(NC(=O)C1CCCN(C(=O)c2ccc(Cl)cc2)C1)c1cccc(C(F)(F)F)c1 (stereo not given)	x	x	0	x	x	x
CCN(CC)CCCNC(=O)c1nn2c(C(F)(F)F)cc(-c3ccccc3)nc2c1Cl	122	111	0	14	x	x
CCOCCCNC(=O)CS(=O)(=O)Cc1nc(-c2cccc(OC)c2)oc1C	98	99	56*	-1	2	100
Cc1ccc2c(c1)c1nnc(SCC(=O)N3CCN(c4ccc(F)cc4)CC3)nc1n2CC(=O)O	104	100	100*	3	x	x	GRK2 CP2=2;FAM quench CP2=99
COc1ccc(N2C(=O)/C(=C/c3ccc([N+](=O)[O-])cc3)N=C2C)c(OC)c1	91	105	5	6	x	x
Nc1cc(C(=O)OCC(=O)N2CCOCC2)ccc1Cl	101	102	58*	0	-1	99
N=c1n(Cc2ccccc2)c2ccccc2n1CC(O)COc1ccccc1 (stereo not given)	108	97	0	3	x	x
Cc1nnc(NC(=O)CN2CCN(Cc3ccc(F)cc3Cl)CC2)s1	106	101	2	8	x	x
COC(=O)c1c(C(=O)c2ccc(Br)cc2)n(C)c2ccccc12	x	x	1	x	x	x
O=S1(=O)CC(O)C(Nc2ccccc2)C1 (stereo not given)	102	99	0	1	x	x
Cc1ccc(S(=O)(=O)N2CCCN(C(=O)c3ccc(-n4cccn4)cc3)CC2)cc1	x	x	0	x	x	x
CCn1c(C(=O)O)c(CC(=O)N(C)c2ccc(OC)cc2OC)c2ccccc21	104	102	58*	5	6	75
COc1ccc(/C=C(/NC(=O)c2ccc(OC)cc2)C(=O)NCCc2c[nH]c3ccccc23)cc1	91	91	1	-2	x	x
CCOc1ccc(C(C)NC(=O)Cc2ccccc2F)cc1OCC (stereo not given)	95	98	68*	-3	0	100
CCc1sc(C(=O)NNC(=O)c2cncc(Br)c2)cc1C	x	x	0	x	x	x
CCc1ccc(CNc2ccc3c(c2)ncn3C(C)(C)C)cc1	111	99	0	7	-6	98
Cc1cc(NS(=O)(=O)c2ccc(NC(=O)c3c(F)c(F)c(F)c(F)c3F)cc2)nc(C)n1	109	103	56*	8	x	x	GRK2 CP2=10;FAM quench CP2=104
NC(=O)CSc1nnc(-c2ccc(S(=O)(=O)N3CCCC3)cc2)o1	99	94	45*	-1	-1	81
CCOC(=O)Cn1c(=NC(=O)C(C)(C)C)sc2cc([N+](=O)[O-])ccc21	100	104	52*	-2	x	x	GRK2 CP2=-21;FAM quench CP2=102
O=C(C1CCCCCC1)N1CC[C@@H](N2CCC(O)CC2)[C@H](O)C1	110	102	31	2	-5	102
Cc1ccc(S(=O)(=O)c2nc(S(C)(=O)=O)sc2N2CCC3(CC2)OCCO3)cc1	107	104	52*	8	x	x	GRK2 CP2=-1;FAM quench CP2=100
O=C(CCl)NC(Cc1c[nH]c2ccc(OCc3ccccc3)cc12)C(=O)O (stereo not given)	103	105	0	3	x	x
O=C(NCc1ccccc1)c1cccc(NC(=O)c2ccccc2)c1	x	x	x	x	2	103
SMILES	MEKK2 WT-MEK5	MEKK3 PB1 HTS	GRK2 aptamer HTS	MEKK2 mut-MEK5	GRK2 inh confirm	FAM quench CP1	others
CCS(=O)(=O)Nc1cccc(C2=NN(S(=O)(=O)c3ccc(F)cc3)C(c3cccs3)C2)c1 (stereo not given)	101	103	1	2	x	x
O=c1cc[nH]c2ccc(OC(F)(F)F)cc12	94	90	86*	-10	-1	100
CC1=CC(C)(C)N2C(=O)C3(NCCc4c3[nH]c3ccccc43)c3cccc1c32 (stereo not given)	88	97	3	-6	x	x
COc1ccc(NC(=O)Nc2sc(=S)n(C)c2C)cc1	106	116	98*	-4	-3	96
COc1cccc(C2(O)CCN(C(=O)C(C)C)CC2)c1	52	58	55*	-29	1	100
O=S(=O)(Nc1cc(Sc2cccc3cccnc23)c(O)c2ccccc12)c1ccc(F)cc1	105	120	42*	0	3	97
Cc1cccc(NC(=O)c2cc(Cl)nc3ccccc23)n1	95	99	0	-4	x	x
CCOc1ccc(CNC(=S)N/N=C\c2ccc([N+](=O)[O-])cc2)cc1	101	97	64*	13	0	102
OCCSc1nc(N2CCOCC2)nc(N2CCOCC2)n1	104	102	40	3	3	97
COc1ccc([C@H]2Cc3cccc(O)c3C(=O)O2)cc1O	x	x	85*	x	-2	104
CSCC[C@H](NC(=O)COc1ccc(Cl)cc1)c1nc2ccccc2[nH]1	99	91	98*	-1	1	94
Cc1ccc(S(=O)(=O)NCc2cc(=O)n(C)c(=O)n2C)cc1C	100	95	6	2	x	x
CCNc1nc(NCC)n2c(SCC(=O)Nc3ccccc3)nnc2n1	95	101	0	-1	x	x	GRK2 CP2=2;FAM quench CP2=106
COc1cc(CN2CCCC(CO)(Cc3cccc(Cl)c3)C2)cc2c1OCO2 (stereo not given)	105	99	0	1	x	x
O=C1N[C@@H](Cc2ccccc2)[C@@H](c2ccco2)O1	94	93	1	3	x	x
CCOC(=O)CC(NS(=O)(=O)c1ccc2[nH]cc(C(=O)O)c(=O)c2c1)c1ccc(OCC)c(OC)c1 (stereo not given)	97	104	89*	2	70*	100	Aptamer quench 1=-122
COc1ccc(C2=NN(C(=O)CCC(=O)O)C(c3ccccc3OC)C2)cc1 (stereo not given)	106	105	1	3	x	x
C[C@H](N)c1nnc(SCC(N)=O)o1	98	100	0	-1	x	x
CCC1Sc2ccc(S(=O)(=O)CCC(=O)Nc3c(Cl)cc(OC)cc3OC)cc2NC1=O (stereo not given)	102	99	3	1	x	x	GRK2 CP2=18;FAM quench CP2=100
CN(C)c1ccc(C(=O)/C=C/c2cccnc2)cc1	110	104	0	7	x	x
